# Measured values from PubChem BioAssay (NCATS).
# “And” between values parts separate entries of the source, which are not always exact repeats. Equal entries are not always repeated. Records with an inconclusive call do not appear. Entries that show only a call come without a potency. The source made the active and inactive calls. Calls follow the shape of the dose curve; as a rule, active = well fitted curve in the direction sought with a large enough effect; inconclusive = small, poorly fitted or top-dose-only effect, or another doubt; inactive = no such curve, though single readings can be large; an effect the other way counts as inactive or inconclusive.
# What was measured:
# [1] = qHTS of pediatric cancer cell lines to identify multiple opportunities for drug repurposing: Primary screen for LAN-5 cells (AID 1347100); also: potency is read from the fitted curve at half-maximal effect
# Procedure, shortened: (§1)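 Cells (500-1,000/well) in growth media were settled 5 h at 37 degrees C, then given compounds for 48 h. Viability was read as CellTiter-Glo luminescence. Primary runs used MIPE at 11 points (0.78 nM-46 µM) and NPC at 8 points (0.59 nM-46 µM); follow-ups used 11 points.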
# [2] = qHTS of pediatric cancer cell lines to identify multiple opportunities for drug repurposing: Primary screen for Rh18 cells (AID 1347102); also: nearly all actives have a fitted effect of over 65% in size
# Procedure, shortened: as §1
# [3] = qHTS of pediatric cancer cell lines to identify multiple opportunities for drug repurposing: Primary screen for OHS-50 cells (AID 1347103); also: nearly all actives have a fitted effect of over 40% in size; also: potency is read from the fitted curve at half-maximal effect
# Procedure, shortened: (§2)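 Cells (500-1,000/well) rested 5 h, then received compounds for 48 h; metabolically active cells were measured by CellTiter-Glo luminescence. Final concentrations spanned up to 46 µM (MIPE, 11-point) or 0.59 nM-46 µM (NPC, 8-point) in primary screens, 11-point in follow-ups.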
# [4] = qHTS of pediatric cancer cell lines to identify multiple opportunities for drug repurposing: Primary screen for RD cells (AID 1347104); also: nearly all actives have a fitted effect of over 55% in size; also: potency is read from the fitted curve at half-maximal effect
# Procedure, shortened: (§3)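 Primary screen of approved and investigational compounds on cells in growth media at 37 degrees C, 5% CO2. MIPE set at 11-point and NPC set at 8-point dilutions; viability scored by ATP-based luminescence at 48 hours.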
# [5] = qHTS of pediatric cancer cell lines to identify multiple opportunities for drug repurposing: Primary screen for MG 63 (6-TG R) cells (AID 1347105); also: nearly all actives have a fitted effect of over 50% in size
# Procedure, shortened: as §3
# [6] = qHTS of pediatric cancer cell lines to identify multiple opportunities for drug repurposing: Primary screen for control Hh wild type fibroblast cells (AID 1347106);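 also: series mostly up to about 46 µM; a drop in luminescence marks cytotoxicity and a rise apparent proliferation; nearly all actives have a fitted effect of over 55% in size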
# Procedure, shortened: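 Viability after 48 h compound treatment at 37C, 500-1,000 cells/well, read as ATP luminescence with CellTiter-Glo. Primary screens used 11-point (MIPE, 0.78 nM-46 µM) or 8-point (NPC, 0.59 nM-46 µM) final concentrations; follow-up screens used 11-point dilutions.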
# [7] = qHTS of pediatric cancer cell lines to identify multiple opportunities for drug repurposing: Primary screen for Rh30 cells (AID 1347107); also: series mostly up to about 46 µM; nearly all actives have a fitted effect of over 75% in size
# Procedure, shortened: as §1
# [8] = qHTS of pediatric cancer cell lines to identify multiple opportunities for drug repurposing: Primary screen for Rh41 cells (AID 1347108); also: nearly all actives have a fitted effect of over 70% in size; also: potency is read from the fitted curve at half-maximal effect
# Procedure, shortened: as §3
# [9] = qHTS of pediatric cancer cell lines to identify multiple opportunities for drug repurposing: Primary screen for BT-12 cells (AID 1347101); also: nearly all actives have a fitted effect of over 25% in size; also: potency is read from the fitted curve at half-maximal effect
# Procedure, shortened: as §2
Structure (SMILES),Potency [1],Potency [2],Potency [3],Potency [4],Potency [5],Potency [6],Potency [7],Potency [8],Potency [9]
CN1CCN(c2c(F)cc3c(=O)c(C(=O)O)cn4c3c2OCN4C)CC1,inactive,inactive,inactive,inactive,inactive,inactive,inactive,inactive,
COc1ccc(C(=O)CC(=O)c2ccc(C(C)(C)C)cc2)cc1,,,inactive,,inactive,inactive,inactive,,
CNNCc1ccc(C(=O)NC(C)C)cc1,inactive,inactive,inactive,inactive,,inactive,inactive,inactive,
Nc1nc(N)c2nc(CNc3ccc(C(=O)NC(CCC(=O)O)C(=O)O)cc3)cnc2n1 (stereo unspecified),,inactive,,,inactive,,inactive,inactive,
CCOC(=O)[C@H](CCc1ccccc1)N[C@H]1CCc2ccccc2N(CC(=O)O)C1=O,,,24.3 µM (active),,,inactive,,,27.3 µM (active)
COC(=O)Nc1nc2ccc(Sc3ccccc3)cc2[nH]1,1.32 µM (active),,1.23 µM (active) and 3.06 µM (active),,,inactive,inactive,,1.74 µM (active) and 4.32 µM (active)
O=C(O)c1ccc(-n2nc(-c3ccccc3O)nc2-c2ccccc2O)cc1,inactive,inactive,21.7 µM (active),,,inactive,inactive,,
CNCC[C@H](Oc1cccc2ccccc12)c1cccs1,inactive,,15.5 µM (active),26.6 µM (active) and 4.69 µM (active),,,inactive,,
O=S(=O)(O)CCS,inactive,inactive,inactive,,inactive,inactive,inactive,inactive,
NC(=O)c1ccc2[nH]ccc2c1,inactive,inactive,,inactive,inactive,inactive,,,
CCCc1nc(C)c2c(=O)[nH]c(-c3cc(S(=O)(=O)N4CCN(CC)CC4)ccc3OCC)nn12,,,,,,inactive,,14.8 µM (active),12.2 µM (active)
CCC(=O)O[C@]1(C(=O)SCF)[C@H](C)C[C@H]2[C@@H]3C[C@H](F)C4=CC(=O)C=C[C@]4(C)[C@@]3(F)[C@@H](O)C[C@@]21C,inactive,inactive,,,inactive,inactive,inactive,inactive,
O=c1oc2c(O)c(O)cc3c(=O)oc4c(O)c(O)cc1c4c23,inactive,inactive,inactive,,,inactive,inactive,inactive,
CC(N)C12CC3CC(CC(C3)C1)C2 (stereo unspecified),inactive,inactive,inactive,inactive,inactive,inactive,inactive,inactive,
Cc1nnc(NS(=O)(=O)c2ccc(N)cc2)s1,,,,,,inactive,inactive,,inactive
O[C@@H](CNC[C@H](O)[C@H]1CCc2cc(F)ccc2O1)[C@@H]1CCc2cc(F)ccc2O1,,,24.3 µM (active) and 27.6 µM (active),,,inactive,inactive,,
C[C@]12C=CC(=O)C=C1CC[C@@H]1[C@@H]2C(=O)C[C@@]2(C)[C@H]1CC[C@]2(O)C(=O)CO,inactive,inactive,inactive,inactive,inactive,inactive,inactive,inactive,
CCCc1cc(C(N)=S)ccn1,inactive,inactive,inactive,,,inactive,inactive,inactive,
CC(C)OC(=O)OCOP(=O)(CO[C@H](C)Cn1cnc2c(N)ncnc21)OCOC(=O)OC(C)C,inactive,inactive,,,inactive,inactive,inactive,inactive,
CC(C(=O)O)c1ccc2c(c1)CC(=O)c1ccccc1S2 (stereo unspecified),inactive,inactive,,,inactive,inactive,inactive,inactive,
Cc1nnc(C(=O)NC(C)(C)c2nc(C(=O)NCc3ccc(F)cc3)c(O)c(=O)n2C)o1,inactive,inactive,inactive,inactive,,inactive,inactive,inactive,
Nc1[nH]c(=O)ncc1F,,inactive,inactive,,inactive,inactive,inactive,inactive,inactive
COc1cc2c(Nc3ccc(Br)cc3F)ncnc2cc1OCC1CCN(C)CC1,,,,,,inactive,inactive,,inactive
COc1cnc(NS(=O)(=O)c2ccc(N)cc2)nc1,,inactive,inactive,,inactive,inactive,inactive,inactive,inactive
